# Data: PubChem BioAssay (Tox21)
# Results filed as inconclusive are left out. A number with no mark means an inactive call. The source made the active and inactive calls. The call rests on the fitted dose curve; in most records, active means well fitted curve in the direction sought with a large enough effect in the repeat runs; inconclusive means weak or mixed curves; inactive means no such curve, though single readings can be large; an effect the other way counts as inactive or inconclusive.
# Assay: qHTS RealTime-Glo MT Cell Viability Assay in HepG2 cells - 40 hour (AID 1224870); further: nearly all actives have a fitted effect of over 50% in size
# Details: RealTime-Glo luminescence; series mostly up to 76.8 µM; activity change, negative = cytotoxic: at the top concentration
# In short: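 HepG2 cells (600/well) mixed with RealTime-Glo MT reagent, settled 5 h at 37 C/5% CO2 before compound addition. Nonlytic NanoLuc luminescence from viable-cell prosubstrate reduction read repeatedly during 40 h treatment at 37 C.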
# On the % scale 0 is the no-effect control and ±100 the full control effect.
row,SMILES,"activity change, negative = cytotoxic"
1,C=CC(=O)OCCCCCCCCCC,4.47%
2,O=C(O)c1ccc2c(c1)nc(C(=O)NC1CCN(C3CC3)CC1)n2Cc1cc(-c2ccc(Cl)s2)on1,-1.55% [at 15.8 µM]
3,CC(COc1ccccc1)NC(C)C(O)c1ccc(O)cc1 (configuration not stated),0.151% [at 35.3 µM]
4,Clc1nc2ccccc2nc1Cl,2.09%
5,CCCN(C1CCN(C(=O)C2CCNCC2)CC1)[C@@H]1CCc2ccc(OC)cc2C1,-2.84%
6,CCCOC(C)=O,0.17%
7,Cc1c(-c2cccnc2)c2ccccc2n1CCCCC(=O)O,2.28%
8,CCC(=O)O[C@@H]1C[C@H]2CC[C@]1(C)C2(C)C,1.75%
9,O=[N+]([O-])c1cccc(I)c1,2.43%
10,O=C(O)c1c2ccccc2cc2ccccc12,1.04%
11,O=C(O)c1cccnc1Nc1cccc(C(F)(F)F)c1,1.14% [at 35.3 µM]
12,O=c1c2ccccc2oc2ccccc12,0.0761%
13,CC(=O)c1ccc(Cl)c(Cl)c1Cl,-0.644%
14,CCc1cnc(C(=O)O)c(C(=O)O)c1,-0.967%
15,COc1cccc([C@H](O)C2CCN(CCc3ccc(F)cc3)CC2)c1OC,-0.0132%
16,Cc1nc2sccn2c(=O)c1CCN1CCC(=C(c2ccc(F)cc2)c2ccc(F)cc2)CC1,-11.5% [at 35.3 µM]
17,C=C(C)C(=O)OCCCCCCCCCCOC(=O)C(=C)C,-7.38%
18,C=CC(=O)NC(C)(C)C,-0.0726%

row,SMILES,"activity change, negative = cytotoxic"
1,COc1ccc(C(=O)Nc2ccccc2)cc1[N+](=O)[O-],1.44%
2,Sc1nc(S)nc(S)n1,2.04% [at 35.3 µM]
3,CCCc1ccc(OC)cc1,2.85%
4,CC(C)CC(C)(C)C,0.786%
5,CC1=C(C)C(=O)C(CCCCC#CCCCC#CCO)=C(C)C1=O,-18.5% [at 35.3 µM]
6,C(/C=C/C=C/Nc1ccccc1)=Nc1ccccc1,1.04%
7,OCC(O)c1ccccc1 (configuration not stated),-0.16%
8,CO[C@@H]1[C@@H](O[C@@H]2O[C@H](C)[C@@H](O[C@H]3C[C@@](C)(O)[C@@H](O)[C@H](C)O3)[C@H](N(C)C)[C@H]2O)[C@@H](CC=O)C[C@@H](C)[C@@H](O[C@@H]2CC[C@H](N(C)C)[C@@H](C)O2)/C=C/C=C/C[C@@H](C)OC(=O)C[C@H]1OC(C)=O,1.97% [at 35.3 µM]
9,O=C1c2ccccc2C(=O)C1c1ccc2ccccc2n1,18.6% [at 35.3 µM]
10,CC(=O)Nc1ccccc1O,1.46%
11,O=C(OCCN1CCOCC1)c1cccnc1Nc1cccc(C(F)(F)F)c1,-6.93% [at 35.3 µM]
12,Oc1ccc(Oc2ccccc2)cc1,-4.58%
13,C=C[Si](OCC)(OCC)OCC,1.88%
14,O=[N+]([O-])c1ccccc1CCO,0.0809%
15,O=C(Cl)c1cc(Cl)cc(Cl)c1,3.53%
16,CCC1=C(C)CN(C(=O)NCCc2ccc(S(=O)(=O)NC(=O)NC3CCC(C)CC3)cc2)C1=O (configuration not stated),3.6% [at 35.3 µM]
17,CCOc1cc(OCC)c(C(C)=O)cc1OCC,1.2%

# Assay: A CellTox Green Cytotoxicity Assay to monitor cytotoxicity in HEK293 cells - 40 hour (AID 1224871); further: nearly all actives have a fitted effect of over 45% in size
# Details: CellTox Green fluorescence; series mostly up to 76.8 µM; cytotoxicity increase: at the top concentration
# In short: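 Homogeneous no-lysis format: HEK293 cell suspension mixed with CellTox Green reagent, seeded, incubated 5 h at 37 C/5% CO2, then dosed by pintool with compound in DMSO.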
row,SMILES,cytotoxicity increase [%]
1,CCCCCCCCCCCC(=O)OCC,0.999
2,Cc1ccc2ccccc2c1[N+](=O)[O-],13.9
3,C=CC(O)CCCCC (configuration not stated),-0.0086
4,CCCCCC1CCC(=O)O1 (configuration not stated),0.259

# Assay: qHTS RealTime-Glo MT Cell Viability Assay in HEK293 cells - 16 hour (AID 1224872); further: nearly all actives have a fitted effect of over 50% in size; further: potency means the concentration at half of the fitted maximal effect; on activity change, negative = cytotoxicity: top concentration of the series differs between compounds
# Details: RealTime-Glo luminescence; series mostly up to 76.8 µM; activity change, negative = cytotoxicity: at the top concentration
# In short: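 Homogeneous bioluminescent viability format in HEK293 cells (600 cells/well). Following 5 h at 37 C/5% CO2, 23 nL compound was pintooled; the signal was measured repeatedly during 40 h incubation.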
SMILES,"activity change, negative = cytotoxicity",Potency
C=CC(=O)OCCCCCCCCCC,4.35%,
O=C(O)c1ccc2c(c1)nc(C(=O)NC1CCN(C3CC3)CC1)n2Cc1cc(-c2ccc(Cl)s2)on1,7.22% [at 15.8 µM],
CC(COc1ccccc1)NC(C)C(O)c1ccc(O)cc1 (configuration not stated),-9.27% [at 35.3 µM],
Clc1nc2ccccc2nc1Cl,13.7%,
CCCCCCCCCCCC(=O)OCC,3%,
CCCOC(C)=O,3.11%,
Cc1c(-c2cccnc2)c2ccccc2n1CCCCC(=O)O,5.69%,
CCC(=O)O[C@@H]1C[C@H]2CC[C@]1(C)C2(C)C,-14.8%,
O=C(O)c1cccnc1Nc1cccc(C(F)(F)F)c1,-4.94% [at 35.3 µM],
Cc1ccc2ccccc2c1[N+](=O)[O-],-0.744%,
CC(=O)c1ccc(Cl)c(Cl)c1Cl,-22.9%,
CCc1cnc(C(=O)O)c(C(=O)O)c1,4.37%,
C=CC(O)CCCCC (configuration not stated),0.932%,
Cc1nc2sccn2c(=O)c1CCN1CCC(=C(c2ccc(F)cc2)c2ccc(F)cc2)CC1,,3.01 µM (active)
C=C(C)C(=O)OCCCCCCCCCCOC(=O)C(=C)C,-16.4%,
C=CC(=O)NC(C)(C)C,1.72%,
COc1ccc(C(=O)Nc2ccccc2)cc1[N+](=O)[O-],,24.7 µM (active)
CCCc1ccc(OC)cc1,8.93%,
CC1=C(C)C(=O)C(CCCCC#CCCCC#CCO)=C(C)C1=O,,0.601 µM (active)
C(/C=C/C=C/Nc1ccccc1)=Nc1ccccc1,-20%,
OCC(O)c1ccccc1 (configuration not stated),3.67%,
CO[C@@H]1[C@@H](O[C@@H]2O[C@H](C)[C@@H](O[C@H]3C[C@@](C)(O)[C@@H](O)[C@H](C)O3)[C@H](N(C)C)[C@H]2O)[C@@H](CC=O)C[C@@H](C)[C@@H](O[C@@H]2CC[C@H](N(C)C)[C@@H](C)O2)/C=C/C=C/C[C@@H](C)OC(=O)C[C@H]1OC(C)=O,-0.199% [at 35.3 µM],
CC(=O)Nc1ccccc1O,-7.37%,
C=C[Si](OCC)(OCC)OCC,20.1%,
O=[N+]([O-])c1ccccc1CCO,16.9%,
O=C(Cl)c1cc(Cl)cc(Cl)c1,-9.71%,
CCC1=C(C)CN(C(=O)NCCc2ccc(S(=O)(=O)NC(=O)NC3CCC(C)CC3)cc2)C1=O (configuration not stated),-15.4% [at 35.3 µM],
CCCCCC1CCC(=O)O1 (configuration not stated),21.5%,
